# Measured values taken from PubChem BioAssay.
# “And” between values parts separate entries of the source, which are not always exact repeats. Equal values may be shown once. Where a name gives a salt, the structure may show the parent alone. The source made the active and inactive calls. No rule for the calls is given here. Residues, ends and D or L forms follow the SMILES beside them. *: point of attachment. Tfa = O=C(C(F)(F)F)*
# System: Aerobactin synthetase IucA (Klebsiella pneumoniae hvKP1)
# Assay: Biochemical IucA enzyme inhibition primary screen of the Spectrum library (AID 1346200);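 also: 100% = wells without compound and 0% = wells lacking enzyme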
# Details: malachite green pyrophosphate, A620, at 8 µM, stronger effect = lower value
row,Compound,activity remaining
1,CC[C@H]1OC(=O)[C@H](C)[C@@H](O[C@H]2C[C@@](C)(OC)[C@@H](O)[C@H](C)O2)[C@H](C)[C@@H](O[C@@H]2O[C@H](C)C[C@H](N(C)C)[C@H]2O)[C@](C)(O)C[C@@H](C)[C@@H]2N[C@@H](COCCOC)O[C@H]([C@H]2C)[C@]1(C)O,117% (inactive)
2,CCOC(=O)[C@H](CCc1ccccc1)N[C@@H](C)C(=O)N1CCC[C@H]1C(=O)O,113% (inactive)
3,CCCCCCCCCCCCCCCCCCOCC(O)CO (stereo not given),104% (inactive)
4,CCCCC1C(=O)N(c2ccccc2)N(c2ccc(O)cc2)C1=O (stereo not given),114% (inactive)
5,O=C(O)c1cc(=O)c2ccccc2o1,110% (inactive)
6,COc1ccc2oc3ccccc3c(=O)c2c1,106% (inactive)
7,CCN1CCN(C(=O)NC(C(=O)N[C@@H]2C(=O)N3[C@@H]2SC(C)(C)[C@@H]3C(=O)O)c2ccccc2)C(=O)C1=O (stereo not given in full),104% (inactive)
8,COc1cc(O)c2c(=O)cc(C)oc2c1CC=C(C)C,83.4% (inactive)
9,COC(=O)C[C@@H]1C2(C)C(=O)[C@@H](CC3=C4C=C(OC)O[C@@H](c5ccoc5)[C@]4(C)CCC32)[C@H](O)C1(C)C (stereo not given in full),93.6% (inactive)
10,Nc1nc2ncc(=O)[nH]c2c(=O)[nH]1,121% (inactive)
11,COc1ccc(C(=O)CC(=O)O)c2c1C=CC(C)(C)O2,108% (inactive)
12,COc1ccc(-c2cc(=O)c3ccccc3o2)cc1,114% (inactive)
13,CC(=O)O[C@H]1C(=O)[C@@]2(C)C([C@H](OC(=O)c3ccccc3)[C@]3(O)C[C@H](OC(=O)[C@H](O)[C@@H](NC(=O)c4ccccc4)c4ccccc4)C(C)=C1C3(C)C)[C@]1(OC(C)=O)CO[C@@H]1C[C@@H]2O (stereo not given in full),90.9% (inactive)
14,CC(=O)O[C@@H]1CC2C(C)(C)[C@H](O)C=C[C@]2(C)C2CC[C@@]3(C)[C@H](c4ccoc4)OC(=O)C4OC43[C@@]21C (stereo not given in full),107% (inactive)
15,C[C@@H](N)CO,106% (inactive)
16,Cc1nc(N)cc(C[n+]2csc(CCO)c2C)n1,83.3% (inactive)
17,COc1ccc(-c2oc3c(CC=C(C)C)c(O[C@@H]4O[C@H](CO)[C@@H](O)[C@H](O)[C@H]4O)cc(O)c3c(=O)c2O[C@@H]2O[C@@H](C)[C@H](O)[C@@H](O)[C@H]2O)cc1,121% (inactive)
18,CC(C)(Sc1cc(C(C)(C)C)c(O)c(C(C)(C)C)c1)Sc1cc(C(C)(C)C)c(O)c(C(C)(C)C)c1,89.7% (inactive)
19,O=c1oc2cc(O)ccc2s1,110% (inactive)
20,CO[C@@]1(NC(=O)CSCC#N)C(=O)N2C(C(=O)O)=C(CSc3nnnn3C)CSC21 (stereo not given in full),98.6% (inactive)

row,Compound,activity remaining
1,CC(C)C(NC(=O)C(Cc1ccc(O)cc1)NC(=O)C(NC(=O)C(F)(F)F)C(C)C)C(=O)O (stereo not drawn) (Tfa-Val-Tyr-Val-OH; configuration not given here),105% (inactive)
2,N[C@@H](C(=O)O)[C@@H](O)[C@H](O)[C@H](O)CO,120% (inactive)
3,COC(=O)[C@@H]1C(O)CC[C@H]2CN3CCc4c([nH]c5ccccc45)[C@@H]3C[C@@H]21 (stereo not given in full),96.8% (inactive)
4,N[C@@H](Cc1cc(I)c(Oc2ccc(O)c(I)c2)c(I)c1)C(=O)O,125% (inactive)
5,CC(=O)OC/C=C(C)/C=C/C=C(C)/C=C/C1=C(C)CCCC1(C)C,92.2% (inactive)
6,C[C@H]1COC2=C1C(=O)C(=O)c1c2ccc2c1CCCC2(C)C,106% (inactive)
7,CC(=O)c1ccc2c(c1)N(CCCN(C)C)c1ccccc1S2,104% (inactive)
8,CC(C)c1nc(N(C)S(C)(=O)=O)nc(-c2ccc(F)cc2)c1/C=C/[C@@H](O)C[C@@H](O)CC(=O)O,124% (inactive)
9,CO/N=C(/C(=O)NC1C(=O)N2C(C(=O)OC(C)OC(C)=O)=C(COC(N)=O)CSC12)c1ccco1 (stereo not given),114% (inactive)
10,NCCOB(c1ccccc1)c1ccccc1,97.5% (inactive) and 103% (inactive)
11,COC1=C(OC)C(=O)C(C/C=C(\C)CC/C=C(\C)CC/C=C(\C)CC/C=C(/C)CC/C=C(\C)CC/C=C(\C)CC/C=C(\C)CC/C=C(\C)CC/C=C(\C)CCC=C(C)C)=C(C)C1=O,93% (inactive)
12,Nc1nc2c(c(=O)[nH]1)NC(CNc1ccc(C(=O)N[C@H](CCC(=O)O)C(=O)O)cc1)=CN2,102% (inactive)
13,O=c1[nH]cnc2nc[nH]c12,89.8% (inactive)
14,CC(=O)OCC(=O)[C@@]1(O)CCC2C3CCC4=CC(=O)C=CC4(C)C3[C@@H](O)C[C@@]21C (stereo not given in full),81.1% (inactive)
15,CC[C@@H](CO)NCCN[C@@H](CC)CO,102% (inactive)
16,O=C1C=CC2=C3c4cc(O)c(O)cc4CC3(O)COC2=C1O (stereo not given),94.5% (inactive)
17,CC(=O)Nc1ccc(O)cc1,90% (inactive)
18,COC1CC(O[C@H]2CC[C@]3(C=O)C4CC[C@]5(C)C(C6=CC(=O)OC6)CC[C@]5(O)C4CC[C@]3(O)C2)OC(C)C1O (stereo not given in full),117% (inactive)
19,CC(CCC(=O)O)[C@H]1CCC2C3CC[C@@H]4CCCC[C@]4(C)C3CC[C@@]21C (stereo not given in full),108% (inactive)
20,O=C(O)CCNC(=O)c1ccccc1,103% (inactive)
